Screens: PubChem, National Center for Advancing Translational Sciences (NCATS)
Many of the other results were omitted from the sample, so hits are more common in it than they were.
Methyltransferases: Primary Screen for Target Class Profiling of Small Molecule Inhibitors of Methyltransferases; purified enzyme, MTase-Glo SAH luminescence; active compounds read low; calls only at 40 µM; 25,000 compounds, 3.9% hits; AID 1745853, 2022; call rule not given here
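Each enzyme was assayed with SAM and its substrate. SAH formation detected by MTase-Glo luminescence; single-point 40 uM screen[…].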
Active calls of the source: *; ! = a repeat was not active. On the % scale 0 is the no-effect control and ±100 the full control effect.

How did CCOc1cccc(C2c3cccn3-c3sc4c(c3CN2C(=O)Nc2cc(OC)ccc2OC)CCCC4)c1 (configuration not stated) do in these assays?
Methyltransferases: inactive

Results for COc1cccc(CNC(=O)c2ccc3c(=O)nc4c(-c5ccc(C)cc5)n[nH]n4c3c2)c1 ?
Methyltransferases: inactive

How did CC(C)CNC(=O)c1ccc2c(=O)n(Cc3ccccc3)c3n[nH]c(=O)n3c2c1 do in these assays?
Methyltransferases: inactive

What do the screens show for `COc1ccccc1CN1C(=O)c2cc3occc3n2CC1(C)C(=O)NC1CCCCC1C` (configuration not stated)?
Methyltransferases: inactive

Results for CCN1C(=O)c2cc(C(=O)Nc3ccc(C)cc3)nn2CC1(C)C(=O)NC1CCCC1 (configuration not stated) ?
Methyltransferases: inactive

What do the screens show for `Cc1cc2c(cc1Cl)N(C(=O)Nc1ccc(Oc3cccnc3C)nc1)CC2`?
Methyltransferases: inactive

Results for CC(C)C[C@H](CO)Nc1nc(S[C@@H](C)c2ccccc2)nc2nc(N)sc12 ?
Methyltransferases: active

What do the screens show for `COc1cccc(C2c3cccn3-c3sc4c(c3CN2C(=O)Nc2cc(F)ccc2F)CCCC4)c1` (configuration not stated)?
Methyltransferases: inactive

What do the screens show for `O=C(CCn1ccc2cc(S(=O)(=O)N3CCCCC3)ccc21)NCCCN1CCCC1=O`?
Methyltransferases: inactive

Results for COc1ccc(NC(=O)N2CCn3c(C)ccc3C2C(C)C)cc1 (configuration not stated) ?
Methyltransferases: inactive

Results for CCC(C(=O)NCc1cccc(C)c1)n1ccc2cc(S(=O)(=O)N3CCCCC3)ccc21 (configuration not stated) ?
Methyltransferases: inactive

Results for CC1(C(=O)NC2CCCCCCC2)Cc2ccccc2C(=O)N1Cc1cccs1 (configuration not stated) ?
Methyltransferases: inactive

How did Cc1ccc(NS(=O)(=O)c2ccc3[nH]c(=O)[nH]c3c2)c(Cl)c1 do in these assays?
Methyltransferases: inactive

What do the screens show for `CCC(C)NC(=O)c1ccc2c(=O)n(CCC(C)C)c3nn(CC(=O)Nc4ccc(C)cc4)c(=O)n3c2c1` (configuration not stated)?
Methyltransferases: inactive

How did CCc1ccc(N2C(=O)c3cc4occc4n3CC2(C)C(=O)NC2CCCCCC2)cc1 (configuration not stated) do in these assays?
Methyltransferases: inactive

How did COc1ccc(-c2nnc3n(Cc4ccc(C)cc4)c(=O)c4ccccc4n23)cc1 do in these assays?
Methyltransferases: inactive

What do the screens show for `O=C(O)Cn1nnc(-c2ccc(CN(CCCCOc3ccc(CN4CCCC4)cc3)CCc3ccccc3)cc2)n1`?
Methyltransferases: active

Results for CS(=O)(=O)Nc1ccc2oc3c(OC(F)F)ccc(C(=O)Nc4c(Cl)cncc4Cl)c3c2c1 ?
Methyltransferases: active

How did Cc1ccc(O)c(N=Nc2ccccc2)n1 do in these assays?
Methyltransferases: active

Results for CC(=O)N1CCN(C(=O)c2ccc3oc(-c4ccccn4)nc3c2)CC1 ?
Methyltransferases: inactive

How did CCc1cc2c(cc3n2CC(C(=O)NC2CCCCC2)(c2ccccc2)N(Cc2ccccc2)C3=O)s1 (configuration not stated) do in these assays?
Methyltransferases: inactive

How did CCCSc1nc(N[C@@H]2C[C@H]2c2ccc(F)c(F)c2)c2nnn([C@@H]3C[C@H](OCCO)[C@@H](O)[C@H]3O)c2n1 do in these assays?
Methyltransferases: active

Results for COc1ccc(OC)c(CNC(=O)Cn2ccc3cc(S(=O)(=O)N4CCC(C)CC4)ccc32)c1 ?
Methyltransferases: inactive

How did COc1cccc(S(=O)(=O)N2CCCC(Cc3nncn3C)C2)c1 (configuration not stated) do in these assays?
Methyltransferases: inactive

Results for Cc1ccc(CN2C(=O)c3cc4occc4n3CC2(C)C(=O)NC2CCCCCCC2)cc1 (configuration not stated) ?
Methyltransferases: inactive

What do the screens show for `CC(C)CNC(=O)c1ccc2c(=O)n(C(C)C)c3nn(Cc4ccccc4)c(=O)n3c2c1`?
Methyltransferases: inactive

Results for Cc1ccc(N2C(=O)c3cc(C(C)(C)C)nn3CC2(C)C(=O)NCc2ccccc2)c(C)c1 (configuration not stated) ?
Methyltransferases: inactive

Results for CC1(C(=O)NC2CCCCCC2)Cn2nc(-c3cccs3)cc2C(=O)N1Cc1ccc(F)cc1 (configuration not stated) ?
Methyltransferases: inactive

Results for NC1(C(=O)O)CCCCC1 ?
Methyltransferases: inactive

Results for CCCn1c(=O)c2cc(Cl)ccc2n2c(SCC(=O)Nc3cc(OC)cc(OC)c3)nnc12 ?
Methyltransferases: inactive

What do the screens show for `O=C(CSc1nnc2n(Cc3ccc(F)cc3)c(=O)c3ccccc3n12)Nc1cccc(F)c1`?
Methyltransferases: inactive

Results for CC1CCN(S(=O)(=O)c2ccc3c(ccn3CC(=O)NCCc3ccc(Cl)cc3)c2)CC1 ?
Methyltransferases: inactive

Results for COc1ccc(N2C(=O)c3cc4ccccc4n3CC2(C)C(=O)NC2CCCCC2)cc1OC (configuration not stated) ?
Methyltransferases: inactive

Results for CCOc1ccccc1CN1C(=O)c2c(C(=O)OC)ncn2CC1(C)C(=O)NC1CCCCCC1 (configuration not stated) ?
Methyltransferases: inactive

How did CCc1cccc(NC(=O)Cn2nc3n(C(C)C)c(=O)c4ccc(C(=O)NC5CCCC5)cc4n3c2=O)c1 do in these assays?
Methyltransferases: inactive

Results for Cc1cccc(N2CCN(CCNC(=O)CCc3nnc4n(CCC(C)C)c(=O)c5ccccc5n34)CC2)c1C ?
Methyltransferases: inactive

What do the screens show for `CC(C)c1nc(-c2ccc(NC(=O)Nc3cccc(C(F)(F)F)c3)c3ccccc23)c2c(N)nccn12`?
Methyltransferases: active

Results for O=C(NCCNC(=O)c1cccnc1)c1cccnc1 ?
Methyltransferases: inactive

Results for Cc1ccc(CN2C(=O)c3cc4sccc4n3CC2(C)C(=O)NC2CCCC2)cc1 (configuration not stated) ?
Methyltransferases: inactive

How did Cc1ccc(Cn2c(=O)c3ccccc3n3c(=O)n(CC(=O)Nc4cccc(Cl)c4)nc23)cc1 do in these assays?
Methyltransferases: inactive

How did CC(C)N(CCCNC(=O)Nc1ccc(C(C)(C)C)cc1)C[C@H]1O[C@@H](n2ccc3c(N)ncnc32)[C@H](O)[C@@H]1O do in these assays?
Methyltransferases: active!

Results for CCCn1c(=O)c2ccc(C(=O)NCC(C)C)cc2n2c(=O)n(CC(=O)Nc3cccc(C)c3)nc12 ?
Methyltransferases: inactive

How did CCOc1ccc(-c2cc(NC(=O)c3c(F)cccc3F)c(C(=O)O)s2)cc1 do in these assays?
Methyltransferases: active

Results for CCOc1ccc(CCN2C(=O)c3ccc(-c4ccccc4)n3CC2(C)C(=O)NC2CCCC2)cc1 (configuration not stated) ?
Methyltransferases: inactive

What do the screens show for `CC(C)Cn1c(=O)c2ccccc2n2c(=O)n(CC(=O)NC3CCCCC3)nc12`?
Methyltransferases: inactive

What do the screens show for `Cc1ccc(NC(=O)Cn2c(=O)oc3cc(S(=O)(=O)N4CC(C)CC(C)C4)ccc32)c(C)c1` (configuration not stated)?
Methyltransferases: inactive

How did COc1ccccc1CNC(=O)C1(C)Cn2c(cc3ccccc32)C(=O)N1CCC(C)C (configuration not stated) do in these assays?
Methyltransferases: inactive
